# Source: the supplement of paper PMC4709259
# Structures can show the parent of a compound that is named as a salt. ± gives the standard deviation.
# Columns and labels:
# Jurkat [1] = experiment: mean cell size (FSC-A) relative to DMSO control (fraction of control); higher = larger cells; conditions: 48 h
# Method in brief: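 Jurkat cells at 600 cells/µl were incubated for 1 h and then treated for 48h with the Enzo Screen-Well FDA Approved Drug Library v2.0 at 25µM, with DMSO at 0.9% (v/v) final. Compounds that reduced counts below 20% of controls were retested in 10-fold dilutions down to 25nM. Cell count and mean cell size, taken as forward scatter area, were measured by flow cytometry relative to solvent-only controls. Each plate carried 6-12 controls, and values are means of 3 biological replicates.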
# Jurkat [2] = experiment: cell count relative to DMSO control (fraction of control); higher = more cells (less growth inhibition); conditions: 48 h
SMILES,mean cell size (Jurkat [1]),cell count (Jurkat [2])
CCOC(=O)CC(SP(=S)(OC)OC)C(=O)OCC (stereo not drawn) [Malathion] (concentration: 25 µM),0.916 ± 0.041,1.06 ± 0.074
C=C1C[C@@H]2[C@H](CC[C@]3(C)C(=O)CC[C@@H]23)[C@@]2(C)C=CC(=O)C=C12 [Exemestane] (concentration: 25 µM),0.914 ± 0.029,0.422 ± 0.12
CC(O)(CS(=O)(=O)c1ccc(F)cc1)C(=O)Nc1ccc(C#N)c(C(F)(F)F)c1 (stereo not drawn) [Bicalutamide] (concentration: 25 µM),0.973 ± 0.027,0.836 ± 0.064
CN1C[C@H](C(=O)N[C@]2(C)O[C@@]3(O)[C@@H]4CCCN4C(=O)[C@H](Cc4ccccc4)N3C2=O)C=C2c3cccc4[nH]cc(c34)C[C@H]21 [Ergotamine Tartrate] (concentration: 25 µM),1.07 ± 0.054,0.745 ± 0.057
COc1cc2c(cc1OC)C1CC(=O)C(CC(C)C)CN1CC2 (stereo not drawn) [Tetrabenazine] (concentration: 25 µM),0.921 ± 0.031,0.833 ± 0.093
Cl[C@H]1[C@H](Cl)[C@@H](Cl)[C@@H](Cl)[C@H](Cl)[C@H]1Cl [Lindane] (concentration: 25 µM),0.981 ± 0.037,0.667 ± 0.091
COc1cccc(C2(O)CCCCC2CN(C)C)c1 (stereo not drawn) [Tramadol·HCl] (concentration: 25 µM),0.938 ± 0.042,0.58 ± 0.18
C=CCN1C[C@H](C(=O)N(CCCN(C)C)C(=O)NCC)C[C@@H]2c3cccc4[nH]cc(c34)C[C@H]21 [Cabergoline] (concentration: 25 µM),0.889 ± 0.02,0.234 ± 0.08
COc1cc2c(c(OC)c1OC)-c1ccc(OC)c(=O)cc1[C@@H](NC(C)=O)CC2 [Colchicine] (concentration: 25 nM),0.967 ± 0.026,0.071 ± 0.007
